Sampled rows, rich in hits. Any-hit rate of the full collection: about 4.7%.
TRHR enhancer: TRH receptor (human) allosteric enhancement; P34981; TRHR cells, fluo-8 calcium fluorescence, EC20 TRH enhancement; enhancement, % at 2 µM; hit rate 0.66% among 360,000; AID 493056; in the data active means enhancement above about 30%
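TRHR-expressing cells loaded with fluo-8 calcium dye were read kinetically (ex 480/em 530) during compound addition, then stimulated with an EC20 of TRH (10 nM final). Enhancement of the Gq-mediated intracellular calcium response was scored.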
D1 agonist: human D1 receptor agonism; P21728; HEK293 T-REx D1 cells, calcium flux, agonist mode; activation, % at 2 µM; hit rate 1% among 360,000
Target sequence (P21728 whole entry, looked up): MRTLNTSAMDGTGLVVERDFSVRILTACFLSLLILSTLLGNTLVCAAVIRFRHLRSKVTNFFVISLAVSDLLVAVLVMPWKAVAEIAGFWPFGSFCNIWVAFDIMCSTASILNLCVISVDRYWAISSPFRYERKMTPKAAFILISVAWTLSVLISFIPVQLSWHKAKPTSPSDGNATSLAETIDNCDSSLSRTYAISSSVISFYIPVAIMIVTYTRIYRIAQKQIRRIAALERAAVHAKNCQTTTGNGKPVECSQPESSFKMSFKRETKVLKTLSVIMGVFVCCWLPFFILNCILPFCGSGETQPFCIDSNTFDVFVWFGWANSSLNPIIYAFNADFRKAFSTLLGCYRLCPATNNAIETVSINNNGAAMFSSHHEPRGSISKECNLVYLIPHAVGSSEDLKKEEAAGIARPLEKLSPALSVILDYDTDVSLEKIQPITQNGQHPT
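Inducible HEK293 T-REx D1 cells, force-coupled to calcium signalling, were plated at 4000 cells/well with tetracycline and held overnight at 30 C. After no-wash calcium dye loading, compound-evoked calcium rise over 180 s flagged agonists.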
TRHR ag: activates the human TRH receptor | AID 493084 | hit rate 0.18% among 360,000 | P34981 | TRHR cells, calcium flux fluo-8, FDSS agonist mode | activation, % at 2 µM
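TRHR-expressing cells loaded with fluo-8 calcium dye; 23 nL library compound pin-transferred, kinetic FDSS fluorescence (Ex 480/Em 530) recorded about 180 s for agonist-induced calcium release, before a 10 nM TRH EC20 addition for potentiator mode.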
D1 potentiator: potentiators of human D1 dopamine receptor. hit rate 0.036% among 360,000. P21728. potentiation, % at 10 µM. HEK293 TREx D1 cells, calcium flux, dopamine EC20 potentiation; in the data active means potentiation above about 30%
D1 antagonist: blocks dopamine activation of the human D1 receptor; hit rate 3.2% among 360,000; HEK293 TREx D1 cells, calcium flux, dopamine EC80; hits give low values; P21728; AID 504652; activity change, negative = inhibition, % at 10 µM; in the data active means activity change below about -30%
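Compound effects on dopamine-evoked calcium signalling were measured in tetracycline-induced HEK293 Trex D1 cells. Dopamine at EC80 followed a 180 s compound pre-read, and fluorescence was tracked kinetically for 180 s more.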
Hits are given with their value; 0 = inactive; - = no result given; ! = not active in a repeat. Unless noted, no stated cut-off is given here; in the data, active means activation above about 30%; inactive means the rest.

SMILES	TRHR enhancer	D1 agonist	TRHR ag	D1 potentiator	D1 antagonist
CCOc1ccc(Nc2cc(C(=O)NCc3ccccc3Cl)c3ccccc3n2)cc1	0	0	0	0	0
S=C(Nc1ccc(Cc2ccncc2)cc1)Nc1cccc(Cl)c1	0	0	0	0	-31.9
CCOC(=O)Cn1nc(C)cc1NC(=O)c1ccncc1	34	0	0	0	0
CC1=C([N+](=O)[O-])C(c2ccccc2)NC(=O)N1 (configuration not stated)	0	0	0	0	-33
O=C(Nc1cnc2ccccn2c1=O)c1ccc(F)cc1	0	0	0	0	0
O=C(NNC(=O)c1ccc(Cl)nc1)c1ccncc1	0	0	0	0	0
COc1ccc(OC)c(NC(=O)c2cccc(N3C(=O)C4C5CCC(C5)C4C3=O)c2)c1 (configuration not stated)	0	0	0	0	0
COc1ccc(-n2c(C)nc(N)c2C(=O)c2ccccc2)cc1	0	0	0	0	0
CCOc1ccc(C(CC(=O)Nc2ccc(C(=O)OC)cc2)N2Cc3ccccc3C2=O)cc1OC (configuration not stated)	0	0	0	0	0
CCN(C(=O)Nc1cn(CC(C)C)c(=O)c2ccccc12)c1cc(C)ccc1C	0	0	0	0	0
COC(=O)c1ccc(Cn2cc(C(F)(F)F)ccc2=O)cc1	0	0	0	0	0
Cc1cc(C)nc(SCC(=O)Nc2cccc(S(=O)(=O)N(C)C)c2)n1	0	0	0	0	-30
COc1ccc(NC(=O)CSc2n[nH]c(-c3ccccn3)n2)cc1	0	0	0	0	-65.3
Cc1ccc2[nH]c3c(NCc4ccccc4)ncnc3c2c1	0	39.6	0	0	-50.8
COc1ccc(OC)c(NC(=O)C(OC(=O)CNC(=O)c2ccccc2)c2ccccc2)c1 (configuration not stated)	0	0	0	0	0
COc1ccc(NC(=O)CSc2nc(-c3ccco3)cc(C(F)(F)F)n2)c(OC)c1	0	0	0	0	0
Cc1ccc(S(=O)(=O)N2CCC(C(=O)NC3CC(C)(C)NC(C)(C)C3)CC2)cc1	0	0	0	0	0
CCOC(=O)C(=O)c1csc(NC(=O)CCSc2ccc(C)cc2)n1	0	0	0	0	-78.7
CNC(=O)COc1ncnc2scc(-c3ccc(F)cc3)c12	0	0	0	0	0
CCC(C)NC(=O)CN1C(=O)COc2ccc(S(=O)(=O)N3CCOCC3)cc21 (configuration not stated)	30!	0	0	0	0
Cc1ccccc1C(=O)Nc1ccc2nc(SCC(=O)N3CCc4ccccc43)sc2c1	0	0	0	0	0
Clc1ccc2[nH]c3c(c2c1)CNCC3	38	0	0	0	-48
COc1cc(/C=C2\C(=N)N3N=CSC3=NC2=O)ccc1OS(=O)(=O)c1ccccc1[N+](=O)[O-]	0	0	0	0	-30
COC(=O)c1cn[nH]c1N	0	0	0	0	-30
Cc1ccc(CN2CCC(CO)(CC3CCCCO3)CC2)o1 (configuration not stated)	0	0	0	0	0
SMILES	TRHR enhancer	D1 agonist	TRHR ag	D1 potentiator	D1 antagonist
Fc1cccc(Cl)c1CSc1nnc(CNc2ccccc2)o1	0	0	0	0	-41
CCCN1CCN(CC2=C(C(=O)OCC)C(c3ccc(Cl)cc3)NC(=O)N2)CC1 (configuration not stated)	0	0	0	0	0
O=C(Nc1cc(Cl)ccc1Cl)c1ccc(-c2ccccc2)cc1	0	0	0	0	-34
COc1ccc(NC(=O)CSc2nc(O)c(Cc3ccccc3)c(=O)[nH]2)cc1	32	0	0	0	0
CCc1noc(C)c1C(=O)Oc1ccc(N(C)S(=O)(=O)c2ccc(C)cc2)cc1	0	0	0	0	0
O=C(Cc1cccs1)N1CCN=C1SCc1ccccc1Cl	0	0	0	0	0
Cc1cc(C)cc(NC(=O)c2nnn(Cc3cc(C)ccc3C)c2N)c1	0	0	0	0	-44
CC(=O)c1cccc(NC(=O)C(C)n2c(=O)cc(-c3ccccc3)c3c(C)nn(C)c32)c1 (configuration not stated)	0	0	0	0	0
C/C(=N\NC(N)=S)C1(C)CCCCC1	0	0	0	0	0
Cc1nc(-c2ccccc2)sc1CCNC(=O)C(=O)Nc1ccc2c(c1)OCCO2	0	0	0	0	-45
CCOC(=O)N1CCN(c2ccc(S(=O)(=O)N(Cc3ccccc3)Cc3ccccc3)cn2)CC1	0	0	0	0	-31
Cc1ccc(S(=O)(=O)c2nc(S(C)(=O)=O)sc2N2CC(C)OC(C)C2)cc1 (configuration not stated)	0	0	0	0	0
Clc1ccc(OCCN2CCCCC2)c(Cl)c1	0	0	0	0	0
COc1ccc(-n2cc(CNC3CCN(C)CC3)c(-c3cccc(F)c3)n2)cc1	0	46.2	0	0	0
COc1ccc(N(CC(=O)Nc2cc(OC)cc(OC)c2)S(=O)(=O)c2c(C)noc2C)cc1	0	0	0	0	0
COc1c(C(=O)Nc2ccc(CN3CCOCC3)cc2)cc2ccccc2c1Br	0	0	0	0	-31
CCc1ccc(-n2c(=O)c3cccnc3n2CC(=O)Nc2ccccc2C(F)(F)F)cc1	0	0	0	0	-44
COc1ccccc1C(=O)Nc1ccc2oc(-c3cccc4c(Br)cccc34)nc2c1	0	0	0	0	0
OCC1(CCOc2ccccc2)CCN(Cc2ccccc2C(F)(F)F)CC1	0	0	0	0	0
O=C(CNC(=O)c1ccc(C(F)(F)F)cc1)OC(C(=O)Nc1cc(C(F)(F)F)ccc1Cl)c1ccccc1 (configuration not stated)	0	0	0	0	0
CC1(c2ccc(Cl)cc2)NC(=O)N(CC(=O)N2CCc3ccccc3C2)C1=O (configuration not stated)	0	32	0	0	0
C=C(C)C(=O)Nc1cccc(C2=NOC3(C2)C[C@@H](C(N)=O)N(C(=O)CCCCC)C3)c1 (some centres not stated)	0	0	0	0	0
Cc1ccc(NC(=O)c2ccc3oc(=O)c(S(=O)(=O)c4ccccc4)cc3c2)cc1C	0	0	0	0	0
COc1ccc(OCC(=O)OCC(=O)N2C(C)CCCC2C)cc1 (configuration not stated)	0	0	0	-	-36
Cc1ccc(OCCN2CCN(C)CC2)c([N+](=O)[O-])c1	0	0	0	0	-38
SMILES	TRHR enhancer	D1 agonist	TRHR ag	D1 potentiator	D1 antagonist
FC(F)(F)C(F)(F)C(F)(F)c1nnc2ccc(N3CCOCC3)nn12	0	0	0	0	-73.3
COc1ccc(COC(=O)C2CCN(S(=O)(=O)c3ccc(F)cc3)CC2)cc1	0	37.3	0	0	-34.6
Cc1cc(C)n(-c2ccc(NC(=O)C3CCCCN3Cc3cccc4c3OCO4)cc2)n1 (configuration not stated)	30	0	0	0	0
NC(=O)CNC(=O)C1CCN(S(=O)(=O)c2ccc(-n3cnnn3)cc2)CC1	0	0	0	0	0
CS(=O)(=O)Oc1ccc2c(c1)O/C(=C\c1cccnc1)C2=O	0	0	0	0	0
CCOc1ccc(CONS(=O)(=O)c2ccc(NC(C)=O)cc2)cc1Cl	0	69	0	0	0
CCCc1nc2ccccc2n1CC(O)COc1ccc(NC(C)=O)cc1 (configuration not stated)	0	0	0	0	-33.5
